The supplement of paper PMC7411640
Counter-ions that a name gives are not always drawn.

tested on: MDA-MB-468; experiment: phospho-S6 immunofluorescence (DAPI-normalised), per-plate z-score; higher = higher phospho-S6 signal (less pathway suppression); details: co-treatment: lapatinib 1 uM; 24 h
Description: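 GPCR-targeted compound library (MedChemExpress HY-L006) tested on MDA-MB-468 PTEN-null TNBC cells in 384-well plates at 0.1, 1 or 10 uM, combined with vehicle, GDC0941 450 nM or lapatinib 1 uM, for 24 h. Phospho-S6 (S240/244) immunofluorescence normalised to DAPI and expressed as a per-plate z-score; values are the mean of biological triplicates.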

Structure (SMILES) | phospho-S6 immunofluorescence (z-score)
O=C(Nc1cccc2c(=O)cc(-c3nnn[nH]3)oc12)c1ccc(OCCCCc2ccccc2)cc1 [Pranlukast] (compound 10 µM) | 0.55
C[C@]12C=CC(=O)C=C1CC[C@@H]1[C@@H]2C(=O)C[C@@]2(C)[C@H]1CC[C@]2(O)C(=O)CO [Prednisone] (compound 10 µM) | 1.24
COc1nc(C)cnc1NS(=O)(=O)c1cccnc1-c1ccc(-c2nnco2)cc1 [Zibotentan] (compound 10 µM) | -0.19
CC(C)(C)NC[C@H](O)COc1nsnc1N1CCOCC1 [(S)-Timolol (Maleate)] (compound 10 µM) | 0.33
CC(C)c1cc(-c2ccc(F)c3ccccc23)nc(N)n1 (compound 10 µM) | 1.27
COc1cc2nc(N3CCN(C(=O)C4CCCO4)CC3)nc(N)c2cc1OC (stereo not drawn) [Terazosin (hydrochloride dihydrate)] (compound 10 µM) | 0.9
CN1CC2c3ccccc3Oc3ccc(Cl)cc3C2C1 (stereo not drawn) [Asenapine (maleate)] (compound 10 µM) | -1.57
CC[N+](CC)(CC)CCOc1cccc(OCC[N+](CC)(CC)CC)c1OCC[N+](CC)(CC)CC [Gallamine Triethiodide] (compound 10 µM) | -0.13
O=C(O)Cn1c2c(c3cc(F)ccc31)CN(C(=O)c1cccc3ccccc13)CC2 [Setipiprant] (compound 10 µM) | 0.74
Cc1cc(NC(=O)Nc2ccc(N(C)C)cc2)c2cc(F)cc(F)c2n1 (compound 10 µM) | -0.1
COc1ccccc1OCCNCC(O)COc1cccc2[nH]c3ccccc3c12 (stereo not drawn) [Carvedilol] (compound 10 µM) | -4.63
CCOc1nc2cccc(C(=O)OC(C)OC(=O)OC3CCCCC3)c2n1Cc1ccc(-c2ccccc2-c2nn[nH]n2)cc1 (stereo not drawn) [Candesartan (Cilexetil)] (compound 10 µM) | 0.17
C[C@]12CCC(=O)C=C1CC[C@@H]1[C@@H]2C(=O)C[C@@]2(C)[C@H]1CC[C@]2(O)C(=O)CO [Cortisone] (compound 10 µM) | 0.58
Nc1ccc(/C=C/c2cccc(C(=O)O)n2)cc1 (compound 10 µM) | 0.88
COc1ccc(CCN2CCN(CCCc3ccccc3)CC2)cc1OC [SA4503 (dihydrochloride)] (compound 10 µM) | -0.13
O=C(COc1ccc(C(=O)c2ccccc2)cc1)NC1CCN(Cc2ccccc2)CC1 [AdipoRon] (compound 10 µM) | -4.87
Cc1cc(C(C)(C)C)cc(C)c1CC1=NCCN1 [Xylometazoline (hydrochloride)] (compound 10 µM) | -0.12
CN(C)CC1CCOC1(c1ccccc1)c1ccccc1 (stereo not drawn) [AVex-73 hydrochloride] (compound 10 µM) | -1.17
CCC(=O)OCC(=O)[C@@]1(OC(=O)CC)[C@@H](C)C[C@H]2[C@@H]3CCC4=CC(=O)C=C[C@]4(C)[C@@]3(Cl)[C@@H](O)C[C@@]21C [Beclometasone dipropionate] (compound 10 µM) | 0.54
CCN(CC)Cc1ccc(C(=O)N(CCc2ccccc2OC)[C@@H]2CCNC2)cc1 (compound 10 µM) | 0.1
OC(CCN1CCCCC1)(c1ccccc1)C1CCCCC1 (stereo not drawn) [Trihexyphenidyl (hydrochloride)] (compound 10 µM) | -0.52
OCCOCCN1CCN(C(c2ccccc2)c2ccc(Cl)cc2)CC1 (stereo not drawn) [Hydroxyzine (dihydrochloride)] (compound 10 µM) | -0.69
CN(C)[C@@H]1CCc2[nH]c3ccc(NC(=O)c4ccc(F)cc4)cc3c2C1 (compound 10 µM) | -1.38
Cc1nc(C(=O)N2CCC[C@H]2Cc2nnc(-c3ccccc3)o2)c(-c2ccccc2F)s1 (compound 10 µM) | 0.29
O=C(O[C@H]1CN2CCC1CC2)N1CCc2ccccc2[C@@H]1c1ccccc1 [Solifenacin (Succinate)] (compound 10 µM) | 1.13
COc1cc2nc(N3CCN(C(=O)c4ccco4)CC3)nc(N)c2cc1OC [Prazosin (hydrochloride)] (compound 10 µM) | 0.54
CN(C)CCc1c[nH]c2ccc(CS(=O)(=O)N3CCCC3)cc12 [Almotriptan (malate)] (compound 10 µM) | 0.57
Cc1ccc(S(=O)(=O)N2CCCC2c2ccc(F)cc2)cc1 (stereo not drawn) (compound 10 µM) | 0.46
